Sampled rows, rich in hits. Any-hit rate of the full collection: about 3.5%.
GPR151 activ: activators of human GPR151; PathHunter beta-arrestin GPR151 cells, luminescence; activation, % at 11.2 µM; 1% of 650,000 active; in the data active = activation above about 4.9%
FBW7 act: human FBW7 E3 ligase activation, primary screen | 0.13% of 650,000 active | AlphaScreen FBW7–phospho-cyclin E peptide binding, activator screen | AID 1259310 | normalized activity (activation), % at 26.1 µM; in the data active = normalized activity above about 1.9%;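 note: purified mutant Fbw7 with reduced substrate affinity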
MITF inh: blocks human microphthalmia-associated transcription factor | O75030 | AlphaScreen MITF homodimerization, bead proximity signal | inhibition, % at 2.6 µM | 0.91% of 650,000 active; in the data active = inhibition above about 50%
TEAD-YAP inh: TEAD-YAP interaction inhibition. HEK-TIYL cells, TEAD-Gal4/YAP UAS-luciferase luminescence. inhibition, % at 9.12 µM. 1.4% of 640,000 active. AID 1259422; in the data active = inhibition above about 32%
MITF confirm: confirmation of human MITF inhibitors; shares compounds with MITF inh; AlphaScreen MITF homodimerization, biotin/His-MITF beads; inhibition, % at 2.6 µM; 16% of 4,700 active;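 active = inhibition above a cutoff derived from the DMSO control wells, cut at about 28% in these data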;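 note: inhibitors lower the bead chemiluminescence by keeping MITF from dimerizing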
AlphaScreen DR: AlphaScreen optical interference, dose response counter-screen; shares compounds with MITF inh; AlphaScreen optical interference counterscreen, cell-free; IC50, µM; 6% of 480 active; AID 1259373; call rule not given here
AS interf ctr: counter-screen: compounds optically interfering with AlphaScreen | shares compounds with MITF inh | LysRS AlphaScreen counterscreen, signal interference, triplicate | inhibition, % at 2.6 µM | 7.6% of 4,700 active;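 active = inhibition above a cutoff derived from the DMSO control wells, cut at about 30% in these data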
A number is an active result; n = inactive; x = no result given.

SMILES	GPR151 activ	FBW7 act	MITF inh	TEAD-YAP inh	MITF confirm	AS interf ctr	others
COc1ccc2c(c1)C=C/C(=C\c1cccc[n+]1C)N2C	n	n	n	80	x	x
CNc1ncnc2sc(C(=O)N3CCCC3)c(C)c12	n	n	n	n	x	x
Cn1nnc(-c2ccc(Nc3nccc(-c4ccc5nc(C6CC6)[nH]c(=O)c5c4)n3)cc2)n1	n	n	63	n	39	n	AlphaScreen DR=n
COc1ccc(CN2CCN(Cc3ccccc3OC)CC2)c(OC)c1	n	n	78.1	n	n	n
Cc1ccc2nc(SCC(=O)Nc3ccccc3[N+](=O)[O-])c(C#N)cc2c1	n	n	n	n	x	x
O=C(NC(c1ccccc1)c1cnccn1)C1CCN(C(=O)c2ccccc2)CC1 (configuration not stated)	n	n	n	n	x	x
CCN1CCN(CC(=O)NCc2ccc(F)cc2)CC1	n	n	79	n	n	n
C[C@@H](O)[C@@H]1NC(=O)[C@H]2CN(Cc3cnn(-c4ccc(F)cc4)c3)CCN2C1=O	n	n	n	n	x	x
Cc1ccc(-n2nc3c(c2NC(=O)c2ccc([N+](=O)[O-])cc2)CS(=O)(=O)C3)c(C)c1	n	n	n	n	x	x
Cn1c(NCc2ccncc2)nc2ccccc21	n	n	n	n	x	x
c1ccc(-c2ccccn2)nc1	n	n	n	n	x	x
CCOC(=O)c1sc2nc(C)n(CC(=O)Nc3ccc(C)c(F)c3)c(=O)c2c1C	n	n	n	n	x	x
CCOc1ccc(Nc2nc(-c3ccccn3)cs2)cc1	n	n	n	n	x	x
CCOc1ccc(-c2cc(C(=O)N/N=C/c3ccc(F)cc3)[nH]n2)cc1	n	n	n	41	x	x
CC(=O)Nc1ccc(Nc2nc(Nc3ccc(N4CCOCC4)cc3)nc3c2ncn3C(C)C)cc1	n	n	n	n	x	x
NC(=O)Cn1cnc2sc3c(c2c1=O)CCC3	n	n	65.8	n	59.9	n	AlphaScreen DR=n
CCOC(=O)C1=C(N)n2c(s/c(=C\c3ccc(OC)c(OC)c3)c2=O)=C(C#N)C1c1ccc(OC)c(OC)c1 (configuration not stated)	n	n	n	59.2	x	x
O=C(CNCCCN1CCOCC1)Nc1ccccc1N1CCOCC1	n	n	84.2	n	n	n
O=[N+]([O-])c1ccccc1CN1CCC(N2CCCCCC2)CC1	n	n	79	n	n	n
COc1ccc(C)cc1NC(=O)c1sc2nc3n(c(=O)c2c1C)CCCC3	n	n	n	n	x	x
Cc1cc(OCCN2CCN(C)CC2)ccc1[N+](=O)[O-]	n	n	56	n	n	n
Cc1c(Cl)cccc1NC(=O)CC(NCc1ccccn1)C(=O)O (configuration not stated)	n	n	90	n	62	100
N#Cc1c(N2CCCCC2)nc(-c2ccco2)c2c1CCCC2	n	n	n	n	x	x
COc1ccc(C(=O)COC(=O)c2ccc(N)c([N+](=O)[O-])c2)c(OC)c1	n	n	n	n	x	x
CCOC(=O)c1c(NC(=O)C(CC)Sc2nnc3c4ccccc4n(C(C)C)c3n2)sc2c1CCCC2 (configuration not stated)	n	n	n	n	x	x
SMILES	GPR151 activ	FBW7 act	MITF inh	TEAD-YAP inh	MITF confirm	AS interf ctr	others
COc1ccc(S(=O)(=O)N2CCN(Cc3cccc(Br)c3)CC2)cc1	n	n	52	n	n	n
CCc1ccc(C2C(C(=O)OC)=C(C)NC(C)=C2C(=O)OC)cc1	n	n	n	n	x	x
O=C(Cc1ccc2c(c1)CCCC2)Nc1nccs1	n	n	n	n	x	x
COc1cc(CN2CCN(CC3CC4C=CC3C4)CC2)cc(OC)c1O (configuration not stated)	n	n	66	n	n	n
OCCNCCCCOc1ccc(Cl)c(Cl)c1	n	n	58	n	n	n
COc1ccc(S(=O)(=O)N2CCCOC2CNC(=O)C(=O)NC2CC2)cc1OC (configuration not stated)	n	n	n	n	x	x
CCCOc1ccc(/C=N/NC(=O)c2n[nH]c(=O)c3ccccc23)cc1OC	n	n	n	n	x	x
Cc1cc(C)c(C)c(OCCOCCNC(C)(C)C)c1	n	n	64	n	n	n
O=c1[nH]c(SCc2cc(=O)n3cc(Cl)ccc3n2)nc2ccccc12	n	n	n	n	x	x
COc1cc(C2/C(=C(/O)c3ccc(Cl)cc3)C(=O)C(=O)N2CCO)ccc1O (configuration not stated)	n	n	n	n	x	x
COc1cc(CN2CCN(C3CCCCCC3)CC2)cc(OC)c1O	n	n	58	n	n	n
